PubChem BioAssay (NCATS)
Where “and” joins values, the source holds several entries; their conditions need not be identical. Equal entries are not always repeated. Results filed as inconclusive are left out. Calls of active or inactive are those of the source. Unless noted, calls come from the whole dose curve; as a rule, active = well fitted curve in the direction sought with a large enough effect; inconclusive = small, poorly fitted or top-dose-only effect, or another doubt; inactive = no such curve, though single readings can be large; an effect the other way counts as inactive or inconclusive.

Experiments:
[1] = target: Arylsulfatase A (Homo sapiens) (UniProt P15289); test: qHTS screen for enhancers of Arylsulfatase A (ASA1): LOPAC Validation Assay (AID 720538); details: outcome: dose series up to 57.5 µM
Arylsulfatase A (Homo sapiens), sequence (P15289 whole entry, looked up): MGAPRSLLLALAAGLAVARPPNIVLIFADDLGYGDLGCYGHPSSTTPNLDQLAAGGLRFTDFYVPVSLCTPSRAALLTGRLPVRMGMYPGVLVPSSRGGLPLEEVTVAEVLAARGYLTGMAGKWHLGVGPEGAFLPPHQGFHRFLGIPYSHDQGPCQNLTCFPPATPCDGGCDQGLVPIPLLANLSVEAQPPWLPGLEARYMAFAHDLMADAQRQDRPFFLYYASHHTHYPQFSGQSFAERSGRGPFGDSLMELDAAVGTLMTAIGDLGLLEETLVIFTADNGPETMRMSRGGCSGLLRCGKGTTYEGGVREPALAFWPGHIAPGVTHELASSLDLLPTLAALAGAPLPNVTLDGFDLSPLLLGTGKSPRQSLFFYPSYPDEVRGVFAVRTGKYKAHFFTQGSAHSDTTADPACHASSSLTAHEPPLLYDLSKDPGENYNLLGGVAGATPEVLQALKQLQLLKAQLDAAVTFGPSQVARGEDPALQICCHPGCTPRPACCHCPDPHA
Outline: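 Cell-based enhancement test: residual ASA activity in SV40-transformed I179S patient fibroblasts is measured by pNCS turnover (0.5mM final, 14h, room temperature) following 48h compound incubation; higher fluorescence indicates activation.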

[2] = target: T1, Hexokinase-4 (Homo sapiens) + Glucokinase regulatory protein (Homo sapiens) (UniProt P35557+Q14397); test: qHTS assay for inhibitors of recombinant human GCK-GKRP interaction: Diaphorase-coupled assay (AID 743205)
T1 sequence (P35557 whole entry, looked up): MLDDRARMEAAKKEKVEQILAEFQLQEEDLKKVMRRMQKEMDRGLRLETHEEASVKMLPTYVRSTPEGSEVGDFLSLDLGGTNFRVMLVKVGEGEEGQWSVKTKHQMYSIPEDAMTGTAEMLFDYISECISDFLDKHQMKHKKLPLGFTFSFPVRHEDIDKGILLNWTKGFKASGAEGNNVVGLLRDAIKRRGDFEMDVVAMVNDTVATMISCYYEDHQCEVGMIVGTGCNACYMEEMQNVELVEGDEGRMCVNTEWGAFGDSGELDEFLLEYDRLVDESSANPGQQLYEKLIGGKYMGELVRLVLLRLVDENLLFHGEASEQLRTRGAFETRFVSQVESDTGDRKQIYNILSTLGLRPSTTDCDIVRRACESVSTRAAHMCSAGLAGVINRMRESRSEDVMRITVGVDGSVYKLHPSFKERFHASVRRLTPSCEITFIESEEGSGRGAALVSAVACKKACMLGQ
T1 sequence (Q14397 whole entry, looked up): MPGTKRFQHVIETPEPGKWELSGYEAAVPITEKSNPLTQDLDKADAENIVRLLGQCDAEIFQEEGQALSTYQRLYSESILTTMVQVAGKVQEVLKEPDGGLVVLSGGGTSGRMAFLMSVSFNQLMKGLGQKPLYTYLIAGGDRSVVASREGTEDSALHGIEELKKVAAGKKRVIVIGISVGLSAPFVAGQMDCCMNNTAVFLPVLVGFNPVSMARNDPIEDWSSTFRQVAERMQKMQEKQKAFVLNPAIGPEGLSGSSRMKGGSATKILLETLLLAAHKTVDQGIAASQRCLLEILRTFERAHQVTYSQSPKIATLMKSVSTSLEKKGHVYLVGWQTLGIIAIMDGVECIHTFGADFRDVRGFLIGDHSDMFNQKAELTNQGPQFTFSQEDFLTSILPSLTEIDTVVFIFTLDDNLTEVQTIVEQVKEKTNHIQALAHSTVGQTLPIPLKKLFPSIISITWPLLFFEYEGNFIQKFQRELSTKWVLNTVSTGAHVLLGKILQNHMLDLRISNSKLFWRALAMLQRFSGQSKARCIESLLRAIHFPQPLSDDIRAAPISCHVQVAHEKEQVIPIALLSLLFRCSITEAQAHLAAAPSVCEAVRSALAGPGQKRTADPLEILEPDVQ
Outline: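 Signal derives from resorufin generated by diaphorase, linked to GCK turnover of glucose (5 mM) and ATP (0.4 mM). Enzyme complex was added after a 20-minute compound preincubation and monitored for 30 minutes.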

[3] = target: T1, Hexokinase-4 (Homo sapiens) + Glucokinase regulatory protein (Homo sapiens); test: qHTS assay for inhibitors of recombinant human GCK-GKRP interaction: HTRF assay (AID 743207);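 note: 0% = DMSO with GCK present and -100% = DMSO wells lacking GCK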
Outline: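 Titration screening format: recombinant GST-GCK and FLAG-GKRP at 5 nM, S6P at 2 uM, labelled anti-tag antibodies, 60 min at RT, dual-wavelength HTRF readout.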

[4] = qHTS Assay for Identifying Gametocytocidal Compounds (AID 743244);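 note: % is set by controls: 0 for no effect and ±100 for the full control effect; actives lower the fluorescent signal which means gametocytes are killed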; details: P. falciparum 3D7 stage III-V gametocytes, alamarBlue, 72 h; max response: stronger effect = lower value
Outline: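 Stage III–V gametocytes of P. falciparum 3D7 were seeded at 20,000 cells/well onto pre-dispensed compounds. After 72 h, 37 °C, 5% CO2, alamarBlue was added for another 24 h.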

[5] = qHTS for compounds that reverse cellular toxicity of Amyloid beta (A-beta) peptide in yeast: LOPAC Validation Assay (AID 720559);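 note: plate controls were DMSO for no effect and equimolar ferric chloride plus clioquinol rescue for full effect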
Outline: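 Here, A-beta-toxic yeast grow with test compounds at 30 C for 48 hr before optical density at 600 nm is recorded; data are normalized against DMSO and the FeCl3-clioquinol control.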

[6] = qHTS for Activators of Parkin Expression: LOPAC Validation Assay (NLuc Reporter) (AID 720572)
Outline: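 NLuc signal, read 10 min after reagent and following a prior FLuc read, is normalized to DMSO (0) and positive controls (100%). Cells: neuronal Parkin-promoter coincidence reporter line; compounds tested 7-point, 24 h, 37 C, 5% CO2.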

[7] = qHTS for Activators of Parkin Expression: LOPAC Validation Assay (FLuc Reporter) (AID 720573)
Outline: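 Readout is FLuc luminescence from neuronal reporter cells (Parkin promoter, FLuc plus NLuc) after 24 h compound exposure in dose response. Values normalized to neutral DMSO and positive-control compounds.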

[8] = target: T1, Hexokinase-4 (Homo sapiens) + Glucokinase regulatory protein (Homo sapiens); test: qHTS assay for inhibitors of recombinant human GCK-GKRP interaction: ADP-Glo assay (AID 743206);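 note: plate controls were DMSO plus enzyme for no effect and no enzyme for full effect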
Outline: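 Pin-transferred compounds meet a 15 nM GST-GCK/15 nM FLAG-GKRP/2 uM S6P mix (dispense concentrations). ATP is then added to 0.4 mM final with 5 mM glucose, and the reaction runs 60 min at room temperature. ADP is quantified luminescently.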

[9] = qHTS for small molecule inhibitors of Yes1 kinase: Counter Assay (AID 686950);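 note: no kinase present so only ADP-Glo detection of a fixed ADP amount is tested; luminescence from ADP-Glo reporting ADP in a fixed ATP and ADP mixture; 0% = DMSO wells with ATP plus ADP and -100% = ATP-only wells without ADP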
Outline: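 No kinase present; 0.08 mM ATP + 0.02 mM ADP in 50 mM Tris pH 7.5, 10 mM MgCl2, 150 mM NaCl, 1 mM DTT; 20 min compound preincubation, 60 min RT, ADP-Glo luminescence, normalized to ATP/ADP (max) and ATP-only (min).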

[10] = qHTS profiling for inhibitors of Plasmodium falciparum (3D7) proliferation (AID 743322; call rule not given here;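 note: infected erythrocytes exposed to compound for 72 h before lysis; 100% = DMSO vehicle wells and 0% = 0.29 µM artemisinin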); details: P. falciparum 3D7 proliferation; at 28.7 µM (top of the series) unless noted
Outline: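 Parasite DNA was quantified by SYBR Green I fluorescence (ex 485, em 535 nm) after overnight lysis in saponin/Triton buffer at room temperature. Cultures at 0.3% parasitemia and 2.5% hematocrit were first exposed to compound for 72 h at 37 C; signals were normalised to artemisinin (0.29 uM) and vehicle wells.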

[11] = qHTS profiling for inhibitors of Plasmodium falciparum (DD2) proliferation (AID 743323; call rule not given here); details: lower = more inhibition; at 28.7 µM (top of the series) unless noted
Outline: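 SYBR Green fluorescence (ex 485, em 535 nm) of lysed cultures gives parasite DNA content; wells normalized to artemisinin (0.29 uM) and DMSO controls. Infected red cells: 0.3% parasitemia, 2.5% hematocrit, 72 h, 37 C.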

[12] = qHTS assay for small molecule agonists of the antioxidant response element (ARE) signaling pathway measured by Nrf2-dependant transcriptional activity (AID 720636; active = well fitted curve in the direction sought with a large enough effect in the repeat runs; an effect the other way counts as inactive or inconclusive; note: % of control where 0% means no effect)
Outline: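 Quantitative HTS format in HepG2 cells stably expressing an ARE-luciferase reporter; 16 hr compound treatment at 37 C, luciferase signal detected with ONE-Glo.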

[13] = qHTS assay for small molecule antagonists of the retinoid-related orphan receptor gamma (ROR-gamma) signaling pathway - cell viability counter screen (AID 720652; active = well fitted curve in the direction sought with a large enough effect in the repeat runs; an effect the other way counts as inactive or inconclusive;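 note: CHO reporter cells with doxycycline-induced ROR-gamma expression; compound exposure lasted 16 hr before ATP read; % is set by controls: 0 for no effect and ±100 for the full control effect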)
Outline: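 ATP-based viability readout in the ROR-gamma reporter CHO cells after 16 hr compound exposure under doxycycline induction.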

[14] = qHTS assay for small molecule agonists of the antioxidant response element (ARE) signaling pathway measured by Nrf2-dependant transcriptional activity - cell viability counter screen (AID 720653; active = well fitted curve in the direction sought with a large enough effect in the repeat runs; an effect the other way counts as inactive or inconclusive; note: % is set by controls: 0 for no effect and ±100 for the full control effect); details: ARE-bla HepG2 viability, CellTiter-Glo ATP luminescence, 16 h; stronger effect = lower value
Outline: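 ARE-bla HepG2 cells treated with compounds for 16 h at 37C; this counter screen measures viability as intracellular ATP by CellTiter-Glo luminescence after 30 min at room temperature.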

[15] = qHTS assay for cell viability of HEK293 cells (AID 743288); details: ATP luminescence (CellTiter-Glo), 18 h; max response: stronger effect = lower value; note: % is set by controls: 0 for no effect and ±100 for the full control effect; nearly all actives have a fitted effect of over 50% in size
Outline: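 HEK293, 18 h, 37 C, ATP luminescence. Cells at 2,000/well were allowed at least 5 h to settle before dosing; CellTiter-Glo developed 30 min at RT.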

[16] = qHTS assay for cell viability of the p53RE-bla HCT-116 cell line (AID 743292); note: % is set by controls: 0 for no effect and ±100 for the full control effect; nearly all actives have a fitted effect of over 55% in size
Outline: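 Viability of compound-treated p53RE-bla HCT-116 cells is taken from ATP-dependent luciferase luminescence. Treatment lasts 16 h at 37 C after a 5 h settling period; detection follows 30 min at room temperature.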

N[C@@H]1CONC1=O
inactive: outcome [1] | outcome [2] | outcome [3] | max response [4] 2.44% and 21.1%

Nc1ccc(S(=O)(=O)Nc2ccnn2-c2ccccc2)cc1
inactive: outcome [1] | outcome [5] | Potency [6] | outcome [7] | outcome [2] | outcome [3] | max response [4] 9.56% and 18.4%

O=C1CCc2cc(OCCCCc3nnnn3C3CCCCC3)ccc2N1
inactive: outcome [1] | outcome [5] | Potency [6] | outcome [7] | outcome [2] | outcome [3] | max response [4] 16.8% and 6.18%

Cc1ccc(N(CC2=NCCN2)c2cccc(O)c2)cc1
inactive: outcome [5] | Potency [6] | outcome [7] | outcome [2] | outcome [8] | outcome [3] | max response [4] 9.03%

Cc1cnc(NC(=O)C2=C(O)c3ccccc3S(=O)(=O)N2C)s1
inactive: outcome [1] | outcome [5] | outcome [7] | outcome [2] | outcome [3] | max response [4] 4.3% and 13.2% and 16.1%

CC(C)NCC(O)COc1ccc(COCCOC(C)C)cc1 (stereo not given)
inactive: outcome [1] inactive; inhibitor; fitted 0.3793 uM | outcome [5] | Potency [6] | outcome [7] | outcome [2] | outcome [3] | max response [4] 24.7% and -10.9% and -2.93%

NC(=O)c1ccc(I)c([N+](=O)[O-])c1
92.6%: activity, percent of control [11]
inactive: outcome [9]
93.8%: remaining parasite growth % (stronger effect = lower value) [10]

Cc1cn[nH]c1
inactive: outcome [1] | outcome [5] | Potency [6] | outcome [7] | outcome [2] | outcome [8] | outcome [3] | max response [4] 28.3% and 8.61%

CC(C)(C)NCC(O)c1ccc(O)c(CO)c1 (stereo not given)
inactive: outcome [1] inactive; inhibitor; fitted 8.4921 uM | outcome [5] | Potency [6] | outcome [7] | max response [4] 0.0655% and 23.1%

CC(C)(C)OC(=O)CN(Cc1ccc(Cl)cc1)Cc1ccc([N+](=O)[O-])s1
3.12%: activity, percent of control [11]
inactive: outcome [9]
2.82%: remaining parasite growth % (stronger effect = lower value) [10]

Oc1ccc(C2CNCCc3c2cc(O)c(O)c3Cl)cc1 (stereo not given)
inactive: outcome [2] | outcome [3] | max response [4] 2.69% and -7.1%

O=C(O)COCCN1CCN(C(c2ccccc2)c2ccc(Cl)cc2)CC1 (stereo not given)
inactive: outcome [5] | Potency [6] | outcome [7] | outcome [2] | outcome [3] | max response [4] -12% and 28.9%

NNCCc1ccccc1
inactive: outcome [1] | outcome [5] | Potency [6] | outcome [7] | outcome [2] | outcome [3] | max response [4] -2.24% and 11.6%

CCOC(=O)C1=C[C@]2(CC)CCCN3CCc4c(n1c1ccccc41)[C@@H]32
inactive: outcome [1] | outcome [5] | Potency [6] | outcome [7] | outcome [2] | outcome [8] | outcome [3] | max response [4] -1.66%

CNC(=O)c1ccccc1Sc1ccc2c(/C=C/c3ccccn3)n[nH]c2c1
inactive: max response [4] 40.9%

CC(C[N+](C)(C)C)OC(N)=O (stereo not given)
inactive: outcome [1] | outcome [5] | Potency [6] | outcome [7] | outcome [2] | outcome [3] | max response [4] 11.1%

COc1ccc(CCN2CCN(CCCc3ccccc3)CC2)cc1OC
9.47%: remaining parasite growth % (stronger effect = lower value) [10]
inactive: outcome [9] | max response [4] -5.52%
65.7%: activity, percent of control [11]

O=c1n(CCCN2CCN(c3cccc(Cl)c3)CC2)nc2ccccn12
inactive: outcome [1] | outcome [5] | Potency [6] | outcome [7] | outcome [2] | outcome [3] | max response [4] 8.61% and 11.5%

C1COC(NC(C2CC2)C2CC2)=N1
inactive: outcome [5] | Potency [6] | outcome [7] | outcome [2] | outcome [3] | max response [4] 8.63% and 12.8%

Nc1nc2c(ncn2COCCO)c(=O)[nH]1
inactive: outcome [1] | outcome [5] | outcome [2] | outcome [8] | outcome [3] | max response [4] 17.4% and 18.4%

Clc1cccc(Cl)c1NC1=NCCN1
inactive: outcome [5] | Potency [6] | outcome [7] | outcome [2] | outcome [3] | max response [4] 7.62% and 5.35%

CCOC(=O)N1CCC(=C2c3ccc(Cl)cc3CCc3cccnc32)CC1
inactive: outcome [5] | Potency [6] | outcome [7] | outcome [2] | outcome [3]

N=c1nc(N2CCCCC2)cc(N)n1O
inactive: outcome [1] | outcome [5] | Potency [6] | outcome [7] | outcome [2] | outcome [3] | max response [4] 1.66% and 5.64%

Cc1ccc(NC(=O)c2cccc(C(C)(C)C#N)c2)cc1Nc1ccc2ncn(C)c(=O)c2c1
34.8%: remaining parasite growth % (stronger effect = lower value) [10]
49.3%: activity, percent of control [11]
inactive: outcome [9] | max response [4] -12.3%

c1ccc([C@H]2CN3CCSC3=N2)cc1
inactive: outcome [1] | outcome [5] | Potency [6] | outcome [7] | outcome [2] | outcome [3] | max response [4] 4.37%

CCCC(CCC)C(=O)O
inactive: outcome [1] | outcome [5] | outcome [12] | outcome [13] | max response [14] -3.17% and -14.3% and -4.27% | max response [4] 8.46% and 5.84% | max response [15] 3.06% and -3.28% and -9.08% | Potency [16]

OCCC#Cc1nc(-c2ccc(F)cc2)c(-c2ccncc2)n1CCCc1ccccc1
8.27%: activity, percent of control [11]
1.18%: remaining parasite growth % (stronger effect = lower value) [10]
inactive: outcome [9]

CCN(CC)CCCC(C)Nc1ccnc2cc(Cl)ccc12 (stereo not given)
2.54%: activity, percent of control [11]
0.37%: remaining parasite growth % (stronger effect = lower value) [10]
inactive: outcome [1] | outcome [5] | Potency [6] | outcome [7] | outcome [2] | outcome [3]
